Avidin fluor: avidin bead compound fluorescence profile | Avidin beads, compound fluorescence 488/530 nm, flow cytometry; hits give high values | fluorescence (KMESF) at 10 µM | 220,000 compounds, 0.38% hits | AID 1775; in the data active = fluorescence above about 47
RGS16-Gao HTS: modulates binding between human RGS16 and Galphao. bead-based flow cytometry RGS16-Galphao binding, fluorescence; actives lie on both sides. binding response (% of control), % at 10 µM. O15492+P09471. 220,000 compounds, 0.38% hits;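 note: Galphao activated by GDP with aluminum fluoride before binding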
Target sequence (O15492 whole entry, looked up): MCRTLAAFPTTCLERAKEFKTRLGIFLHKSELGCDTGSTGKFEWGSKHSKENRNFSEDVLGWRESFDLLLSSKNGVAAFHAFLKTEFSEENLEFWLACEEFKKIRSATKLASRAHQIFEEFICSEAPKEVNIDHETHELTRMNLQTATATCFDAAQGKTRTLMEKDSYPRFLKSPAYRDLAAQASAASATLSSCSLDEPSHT
Target sequence (P09471 whole entry, looked up): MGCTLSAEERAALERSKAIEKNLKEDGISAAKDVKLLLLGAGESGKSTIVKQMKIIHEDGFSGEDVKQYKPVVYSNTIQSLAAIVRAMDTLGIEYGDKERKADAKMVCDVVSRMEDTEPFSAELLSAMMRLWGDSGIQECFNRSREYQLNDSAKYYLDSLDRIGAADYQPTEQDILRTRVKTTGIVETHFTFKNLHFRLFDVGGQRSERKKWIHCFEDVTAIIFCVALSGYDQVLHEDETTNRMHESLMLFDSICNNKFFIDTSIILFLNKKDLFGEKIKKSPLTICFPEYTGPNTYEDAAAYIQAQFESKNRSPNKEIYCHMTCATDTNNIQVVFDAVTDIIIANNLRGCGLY
RGS8-Gao reg: regulators of human RGS8-Galphao interaction | AID 1423 | 220,000 compounds, 0.34% hits | response (percent of control binding), % at 10 µM | multiplexed bead flow cytometry, RGS8-Galphao binding; actives lie on both sides | P09471; in the data active = response below about 60% or above about 140%; inactive = in between;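 note: Galphao activated as the GDP aluminium fluoride complex binding bead-coupled RGS8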
Target sequence (P09471 whole entry, looked up): as above
RGS4-Gao reg: modulates binding of RGS4 to human Galphao. P09471. Multiplexed bead flow cytometry; actives lie on both sides. binding response (% of control), % at 10 µM. 220,000 compounds, 0.33% hits; in the data active = binding response below about 49% or above about 150%; inactive = in between;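 note: fluorescent Galphao activated with aluminum fluoride binding bead-coupled RGS4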
GSH fluor: GSH bead compound fluorescence profile. AID 1776. fluorescence (KMESF) at 10 µM. GSH beads flow cytometry, compound fluorescence 488/530 nm; hits give high values. 190,000 compounds, 0.25% hits; in the data active = fluorescence above about 89;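 note: glutathione beads carrying GST-tagged Bcl family fusion proteins plus one bare bead set; values are compound well signal with DMSO vehicle wells as background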
RGS7-Gao reg: regulators of human RGS7-Galphao interaction; binding response (% of control), % at 10 µM; 220,000 compounds, 0.35% hits; AID 1439; Multiplexed bead flow cytometry, RGS7-Galphao binding; actives lie on both sides; in the data active = binding response below about 49% or above about 150%; inconclusive = no clear call, values can overlap the other calls; inactive = in between;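 note: fluorescent Galphao held in activated GDP-AlF4 state binding bead-coupled RGS7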
RGS4-Gao HTS: modulates binding between human RGS4 and Galphao; shares compounds with RGS16-Gao HTS; multiplexed bead flow cytometry, RGS–Galpha-o binding; RGS4–Galpha-o binding response, % at 10 µM; 1,600 compounds, 99% hits;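 note: fluorescently labeled Galpha-o bound to GDP with aluminium fluoride binding biotinylated RGS beads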
Biotin-avidin: biotin-avidin bead binding disruption counter-screen | shares compounds with RGS16-Gao HTS | streptavidin beads, fluorescein-biotin binding, flow cytometry | inhibition, % at 10 µM | 1,700 tested, under 10 active | AID 1783;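 active = inhibition above 50%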;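 note: median green fluorescence of gated singlet beads compared with DMSO control wells; 0% = DMSO wells and 100% = complete loss of bead fluorescence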
RGS8-Gao single: confirmation of regulators of human RGS8-Galphao interaction; shares compounds with RGS16-Gao HTS; bead-based flow cytometry RGS8-Galphao binding, fluorescence; actives lie on both sides; binding response (% of control), % at 10 µM; 1,700 compounds, 3% hits; AID 1836; in the data active = binding response below about 72% or above about 130%; inactive = in between;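 note: Galphao activated as GDP AlF4 complex before binding bead RGS8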
RGS7-Gao confirm: RGS7-Galphao interaction regulation, single point confirmation; 1,700 compounds, 7.8% hits; response (percent of control binding), % at 10 µM; shares compounds with RGS16-Gao HTS; AID 1837; bead-based flow cytometry RGS7-Galphao binding; actives lie on both sides; in the data active = response below about 75% or above about 130%; inactive = in between;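 note: fluorescent Galphao activated with GDP and aluminum fluoride binding bead-coupled RGS7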
RGS16-Gao single: RGS16-Galphao interaction regulation, single point confirmation. bead-based flow cytometry, RGS16-Galphao binding; actives lie on both sides. response (% of control binding), % at 10 µM. 1,700 compounds, 4% hits. shares compounds with RGS16-Gao HTS; in the data active = response below about 74% or above about 130%; inactive = in between;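 note: Galphao activated as the GDP aluminium fluoride complex binding bead-coupled RGS16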
RGS4-Gao single: confirmation of regulators of human RGS4-Galphao interaction | binding response (% of control), % at 10 µM | shares compounds with RGS16-Gao HTS | RGS4-Galphao binding, multiplexed bead flow cytometry; actives lie on both sides | 1,700 compounds, 4% hits; in the data active = binding response below about 74% or above about 130%; inactive = in between
RGS19-Gao conf: confirmation of regulators of human RGS19-Galphao interaction; shares compounds with RGS16-Gao HTS; bead-based flow cytometry RGS19-Galphao binding; actives lie on both sides; 1,700 compounds, 5% hits; response (percent of control binding), % at 10 µM; in the data active = response below about 50% or above about 160%; inactive = in between;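 note: 100% = no compound control and 0% = blank background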
Starred values were filed as active, the others as inactive; ? = inconclusive; · = not tested or not shown; [ ] = dose if it differs, or a comment. Shown are actives, neighbours in structure and some others; about 1.2% of the full set was active somewhere. Unless noted, the rule behind the calls is not given here.

SMILES | Avidin fluor | RGS16-Gao HTS | RGS8-Gao reg | RGS4-Gao reg | GSH fluor | RGS7-Gao reg | RGS4-Gao HTS | Biotin-avidin | RGS8-Gao single | RGS7-Gao confirm | RGS16-Gao single | RGS4-Gao single | RGS19-Gao conf
Cc1ccccc1-n1c(O)c(/C=N/N2CCOCC2)c(=O)[nH]c1=S | 78* | 46.0 | 84.4 | 150.3*[activator] | 18 | 137.6 | · | -1.1 | 101.2 | 101.2 | 103.9 | 101.3 | 115.0
O=P(Oc1ccccc1)(Oc1ccccc1)C(Nc1ccccc1)c1ccccc1 (stereo unspecified) | 2 | 12.2 | 52.9* | 68.3 | 9 | 68.3 | 68.3* | 0.5 | 100.0 | 99.5 | 102.7 | 99.9 | 98.4
Cc1nnc2ccc(N3CCN(C)CC3)nn12 | 5 | 451.6 | 144.5*[activator] | 120.9 | 52 | 111.3 | 120.9* | 0.7 | 103.2 | 107.1 | 104.6 | 106.6 | 109.7
Cc1cccc(NP(=O)(Oc2ccccc2F)Oc2ccccc2F)c1 | 16 | 157.0 | 116.9 | 105.0 | 10 | 100.3 | · | · | · | · | · | · | ·
C/C(=N\N1CCCCCC1)c1c(O)n(C2CCCCC2)c(=O)[nH]c1=O | 4 | 109.2 | 105.2 | 106.7 | · | ? | · | · | · | · | · | · | ·
O=C(Nc1ccc2ccccc2c1)N1C[C@H]2C[C@@H](C1)c1cccc(=O)n1C2 | 8 | 105.8 | 102.3 | 106.3 | · | ? | · | · | · | · | · | · | ·
Nc1c2c(nc3sc4c(c13)CCCCC4)CCCC2 | 3 | 89.0 | 96.5 | 102.0 | 10 | 103.6 | · | · | · | · | · | · | ·
CCOC(=O)C1CCCN(c2ccc([N+](=O)[O-])c3nonc23)C1 (stereo unspecified) | 13 | 107.5 | 100.5 | 106.8 | 13 | 111.2 | · | · | · | · | · | · | ·
COc1ccc(CCNC2CCCCC2)cc1OC | 10 | 99.9 | 99.0 | 99.8 | 18 | 94.8 | · | · | · | · | · | · | ·
CN(C)C(=O)Oc1ccc(OCc2nc3ccccc3[nH]2)cc1 | 3 | 99.0 | 102.1 | 100.1 | 10 | 101.4 | · | · | · | · | · | · | ·
COc1ccc(C=C2C(=O)N(C)C(=O)N(C)C2=O)cc1COc1ccc(NC(C)=O)cc1 | 5 | 100.8 | 90.2 | 95.2 | · | ? | · | -0.4 | 89.3 | 88.6 | 96.6 | 91.7 | 76.9
Cc1cc(Cl)nc(N)n1 | 5 | 310.7 | 146.2*[activator] | 114.2 | 9 | 112.1 | 114.2* | -2.3 | 96.3 | 92.8 | 95.7 | 95.5 | 99.7
CCN1CCN(C(=O)COc2ccc(S(=O)(=O)N(C)Cc3ccccc3)cc2)CC1 | 2 | 24.4* | 76.3 | 81.7 | 47 | 79.9 | 81.7* | 1.1 | 102.0 | 101.9 | 101.3 | 101.8 | 98.5
CC(=O)N1CC(=O)Nc2ccc(Cl)cc2C1c1ccc(F)cc1 (stereo unspecified) | 2 | 10.9* | 14.8* | 25.4* | 12 | 18.9* | · | 0.3 | 101.3 | 100.3 | 100.4 | 101.0 | 98.8
O=C(c1ccc(-c2ccccc2)c(F)c1)C1CCCN(CCO)C1 (stereo unspecified) | 6 | 37.4 | 80.9 | 99.1 | 17 | 96.5 | · | · | · | · | · | · | ·
CCN1CCN(c2ccc([N+](=O)[O-])cc2C(=O)OC)CC1 | 13 | 107.1 | 102.5 | 100.8 | 15 | 98.7 | · | · | · | · | · | · | ·
COc1ccccc1/C=N/N=C(/N)N[N+](=O)[O-] | 16 | 110.3 | 100.9 | 113.2 | 11 | 112.0 | · | · | · | · | · | · | ·
CCOP(=S)(OCC)c1ccc(N(C)C)cc1 | 13 | 328.7 | 149.4*[activator] | 122.6 | 65 | 116.0 | 122.6* | 0.0 | 100.4 | 100.2 | 98.8 | 100.2 | 89.4
C=CCn1c(O)c(C(C)=NCC2CCCO2)c(=O)[nH]c1=O (stereo unspecified) | 10 | 104.9 | 103.8 | 102.2 | · | ? | · | · | · | · | · | · | ·
CCC(=O)N1N=C(c2c(O)n(CCc3ccccc3)c(=O)[nH]c2=O)CC1c1ccc(OC)c(OC)c1 (stereo unspecified) | 7 | 100.5 | 101.8 | 101.4 | · | ? | · | · | · | · | · | · | ·
CN1Cc2c(c(C#N)c(N)n(C)c2=S)CC1(C)C | 9 | 105.3 | 105.3 | 101.2 | 23 | 96.4 | · | · | · | · | · | · | ·
O=C(Cc1ccccc1)N1CCN(C/C=C/c2ccccc2)CC1 | 4 | -0.6* | 28.6* | -8.3* | 10 | 7.9* | · | 1.0 | 103.4 | 104.4 | 104.0 | 102.7 | 112.6
CC(=O)NC(Cc1ccc(N(CCCl)CCCl)cc1)C(=O)NCC(=O)NCC(=O)O (stereo unspecified) | 11 | 109.1 | 103.7 | 98.8 | 17 | 97.4 | · | · | · | · | · | · | ·
C1=C(c2c[nH]c3ccccc23)CCNC1 | 14 | 133.0 | 107.0 | 166.5*[activator] | 24 | 151.4*[activator] | · | 2.0 | 99.0 | 135.5*[activator] | 103.2 | 110.4 | 116.7
COc1ccc(C=C2C(=O)N(C)C(=O)N(C)C2=O)cc1CSc1ccccn1 | 15 | 101.7 | 95.0 | 96.5 | 23 | 95.2 | · | · | · | · | · | · | ·
CCCCCCC[n+]1ccc(-c2cc[n+](CCCCCCC)cc2)cc1 | 3 | 12.9* | 78.9 | 115.0 | 9 | 107.2 | 115.0* | 1.4 | 106.7 | 102.2 | 106.8 | 103.4 | 102.3
